MCF10A rerep: induces DNA re-replication in MCF 10a normal breast cells; MCF 10A DNA re-replication, Hoechst nuclear intensity, 48 h; Potency, µM (series often up to 46.1 µM), without a hit: top-dose activity, positive = re-replication, most hits filed as activators; actives 2.9% (n = 350,000); AID 624296; note: potency is the fitted concentration of half-maximal effect; % of control where 0% means no effect; nearly all actives have a fitted effect of over 50% in size
SW480 rereplic: DNA re-replication induction in SW480 cells; SW480 DNA re-replication, Hoechst DNA content imaging, 48 h; Potency, µM (series often up to 46.1 µM), for inactives: top-dose re-replication activation, actives largely listed as activators; actives 1.8% (n = 340,000); AID 624297; note: potency is the fitted concentration of half-maximal effect; % of control where 0% means no effect; nearly all actives have a fitted effect of over 55% in size
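Compounds, transferred as 23 nL by pin tool, were incubated with cells for 48 hr; DNA content per nucleus was then quantified by Hoechst staining and fluorescence plate imaging.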
Gal4-VP16 FLuc: Gal4-VP16 reporter inhibition counter-screen. Drosophila S2 Gal4-VP16 UAS-luciferase, luminescence, 20 h. Potency, µM (doses to about 53.6 µM), without a hit: at the highest dose activity, negative = inhibition, hits mostly inhibitors. actives 3.5% (n = 310,000). AID 2546;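 note: Gal4-VP16 expression switched on by copper sulfate through the metallothionein promoter; potency is the fitted concentration of half-maximal effect; % is set by controls: 0 for no effect and ±100 for the full control effect; nearly all actives have a fitted effect of over 50% in size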
IL-1B inflam inh: inflammasome signaling inhibition, IL-1 beta readout; THP-1 LPS/ATP IL-1B secretion, AlphaLISA, 16 h; hits give low values; activity change, % at 57.5 µM; actives 4.7% (n = 360,000); AID 743279; in the data active = activity change below about -50%; inconclusive = mostly about -30% to -49%; note: % is set by controls: 0 for no effect and ±100 for the full control effect
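Secreted IL-1B measured by AlphaLISA bead assay after 16 h compound exposure of THP-1 cells; compounds (final up to 57.5 uM) added 1 h before LPS (250 ng/mL) and ATP (1.25 mM) stimulation; lower signal means less secretion.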
RORgamma inh: inhibitors of mouse ROR gamma transcriptional activity; Drosophila S2 Gal4-RORgamma UAS-luciferase reporter, 20 h; actives 5.4% (n = 310,000); Potency, µM (highest dose often 53.6 µM), inactives show at the highest dose activity change, negative = inhibition, usual class: inhibitors; P51450; note: potency is the fitted concentration of half-maximal effect; % is set by controls: 0 for no effect and ±100 for the full control effect; nearly all actives have a fitted effect of over 60% in size
Target sequence (P51450 whole entry, looked up, the tested form may be a part): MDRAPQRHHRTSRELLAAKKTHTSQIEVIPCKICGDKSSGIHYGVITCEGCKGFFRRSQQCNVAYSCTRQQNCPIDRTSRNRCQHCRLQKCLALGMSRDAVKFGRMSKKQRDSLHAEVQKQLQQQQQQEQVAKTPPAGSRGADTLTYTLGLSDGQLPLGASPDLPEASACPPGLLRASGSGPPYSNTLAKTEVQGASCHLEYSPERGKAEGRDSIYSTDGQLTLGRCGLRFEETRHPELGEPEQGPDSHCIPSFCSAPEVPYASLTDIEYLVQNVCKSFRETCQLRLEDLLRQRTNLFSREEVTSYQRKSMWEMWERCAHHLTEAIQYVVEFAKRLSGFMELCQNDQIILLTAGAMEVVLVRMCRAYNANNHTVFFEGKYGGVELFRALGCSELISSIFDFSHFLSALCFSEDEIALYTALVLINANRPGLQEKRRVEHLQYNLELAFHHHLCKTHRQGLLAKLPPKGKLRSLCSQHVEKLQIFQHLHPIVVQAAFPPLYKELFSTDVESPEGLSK
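A Gal4/UAS one-hybrid system in insect cells: metallothionein-promoter Gal4–ROR gamma fusion plus Photinus luciferase reporter. Copper sulfate 700 uM final, 20 hr ambient incubation, luminescent detection after 10 min with reagent.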
An asterisk follows results filed as active; ? = inconclusive; . = not tested or not shown; [ ] = remark or other dose. Most compounds without a hit are left out; they make up all but 11% or so of the library. Unless noted, calls come from the whole dose curve; as a rule, active = well fitted curve in the direction sought with a large enough effect; inconclusive = small, poorly fitted or top-dose-only effect, or another doubt; inactive = no such curve, though single readings can be large; an effect the other way counts as inactive or inconclusive.

SMILES | MCF10A rerep | SW480 rereplic | Gal4-VP16 FLuc | IL-1B inflam inh | RORgamma inh
CCc1ccc(C2c3[nH]c4ccccc4c3CCN2C(=O)c2cc(C)nn2C)cc1 (centres undefined) | 23µM* | ? | -9% | 0 | 19%
O=C(Nc1ccc(Cl)cc1)N1CCc2ccccc2C1 | -1% | -143% | ? | -74* | 0.89µM*
O=C(O)C1C=CCC(C(=O)O)C1 (centres undefined) | . | . | . | -13 | .
COc1cc(NC(=O)c2ccccc2-n2cnnn2)cc(OC)c1 | -10% | -7% | . | 16 | .
Cc1ccc(/C=C2\SC(=S)N(CCCC(=O)Nc3nccs3)C2=O)cc1 | -3% | -5% | -1% | 13 | 20%
C=CCNC(=S)N/N=C(\C)c1cccnc1 | 1% | -10% | 20µM* | -12 | 3.2µM*
CCN1C[C@@H]2[C@@H]3C(=O)N(C)C(=O)[C@@H]3[C@](CC)(C1=O)N2C(=O)c1ccc(Cl)cc1 | 1% | -20% | . | 5 | .
Cc1sc(NC(=O)CCl)c(C(=O)c2ccccc2)c1C | ? | ? | -2% | -98* | 13%
CO[C@H]1COC(=O)[C@H](C)COC(=O)[C@@H](OCc2ccccc2)/C=C\[C@@H]1C | . | . | -1%[10 µM] | . | -7%[10 µM]
CCOC(=O)CCCCCC(=O)Nc1ccc2c(c1)CC(=O)N([C@H](C)CO)C[C@@H](C)[C@H](CN(C)Cc1ccc3c(c1)OCO3)O2 | ? | 1% | . | 7 | .
CCCCC#Cc1cncc(C(=O)NN)c1 | 7% | ? | 7.9µM* | 82 | 7.9µM*
CCN(Cc1cc(=O)n2cc(Cl)c(C)c(Cl)c2n1)Cc1nc2ccccc2c(=O)[nH]1 | -44% | 6% | ? | 33 | 13µM*
COc1ccc(NC(=O)NCCN2CCN(c3cc(OC)ccc3OC)CC2)cc1 | -9% | -7% | -12% | -22 | 23%
CC1=C(C(=O)N(C)C)CC(CC(=O)NCc2cccs2)C(=O)N1Cc1ccc(C(C)(C)C)cc1 (centres undefined) | . | . | . | -13 | .
O=S1(=O)N[C@@H](Cc2ccccc2)COc2cc(N3CCSCC3)ccc21 | . | . | . | 0 | .
Cc1ccsc1CN(C)CC(=O)Nc1ccc([N+](=O)[O-])cc1Cl | ? | 18% | 3% | -79* | 10%
COC(=O)/C(=C\c1cc(OC)c(OC)c(OC)c1)c1nc2ccccc2[nH]1 | 21µM* | ? | 16% | -99* | -40%
NC(=S)N/N=C/c1c(O)c(Br)cc2oc3c(c12)CCCC3 | ? | 18µM* | ? | 21 | 7.9µM*
CC(C)(C)NC(=S)NCc1ccco1 | -37% | -9% | 0% | 12 | 1%
CN(C(=O)CSc1ncnc2sccc12)C1CCCCC1 | 3% | -4% | . | -14 | .
CSCCC(NS(=O)(=O)c1ccc2c(c1)oc(=O)n2C)C(=O)NC1CCN(Cc2ccccc2)CC1 (centres undefined) | 2% | 8% | -8% | -84* | 1%
COc1cccc(OC)c1OCCCCCCN1CCN(C)CC1 | 12% | 0% | 2% | 5 | 13%
CCCC(=O)N1CCC1(C)C(=O)Nc1cc(OC)c(OC)c(OC)c1 (centres undefined) | . | . | . | -13 | .
O=C(c1cccc(S(=O)(=O)NCc2ccccc2)c1)N1CCN(c2ccccc2)CC1 | 6.5µM* | ? | . | 27 | .
CCOc1ccccc1NC(=S)N1CCCCCC1 | -1% | -12% | ? | 19 | 14µM*
COc1ccc(NS(=O)(=O)c2cc(NC(=O)c3ccco3)ccc2N2CCCCC2)cc1 | ? | ? | 13µM* | 0 | ?
COc1ccc(NC(=S)NCc2ccccc2)c(OC)c1 | 1% | 3% | ? | -11 | 16µM*
COCCOC(=O)c1c(C)oc2ccc(NS(=O)(=O)c3ccc(C)cc3)cc12 | 16µM* | -9% | 5% | -10 | ?
COc1ccccc1CN(C)CC(=O)Nc1ccccc1-c1ccccc1 | ? | 1% | 5% | -82* | 2%

Source: PubChem BioAssay (National Center for Advancing Translational Sciences (NCATS))
